This is a sample that favours compounds with a hit; in the whole collection about 6.1% have one here.
D1 ag = human D1 receptor agonism. P21728. HEK293 T-REx D1 cells, calcium flux, agonist mode. activation, % at 2 µM. 360,000 compounds, 1% hits. AID 504660; in the data active = activation above about 30%
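Inducible HEK293 T-REx D1 cells, force-coupled to calcium signalling, were plated at 4000 cells/well with tetracycline and held overnight at 30 C. After no-wash calcium dye loading, compound-evoked calcium rise over 180 s flagged agonists.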
D3 antag = blocks the human D3 dopamine receptor; max response, negative = inhibition, %; 360,000 compounds, 2.5% hits; D3R cells, DiscoveRx beta-arrestin luminescence, antagonist mode; active compounds read low; in the data active = max response below about -50%; inconclusive = no clear call, values can overlap the other calls
Target sequence (P35462 whole entry, looked up): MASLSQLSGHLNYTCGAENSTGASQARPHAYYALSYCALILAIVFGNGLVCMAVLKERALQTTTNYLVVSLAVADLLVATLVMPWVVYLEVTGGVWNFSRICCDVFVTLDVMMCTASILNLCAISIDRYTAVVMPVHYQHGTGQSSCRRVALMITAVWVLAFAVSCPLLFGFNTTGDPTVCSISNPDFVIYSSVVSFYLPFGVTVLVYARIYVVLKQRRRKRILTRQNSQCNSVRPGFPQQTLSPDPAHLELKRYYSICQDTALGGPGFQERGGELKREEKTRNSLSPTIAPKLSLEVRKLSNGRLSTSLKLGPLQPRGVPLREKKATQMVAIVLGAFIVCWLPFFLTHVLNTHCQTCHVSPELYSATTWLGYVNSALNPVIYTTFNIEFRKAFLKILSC
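Cells plated overnight at 1500 cells/well, then exposed to library compounds with dopamine controls for 90 minutes at 37 degrees C. DiscoveRx reagent added for 30–60 minutes at room temperature; luminescence read, quantitative HTS format.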
D1 potentiator = potentiators of human D1 dopamine receptor. P21728. HEK293 TREx D1 cells, calcium flux, dopamine EC20 potentiation. potentiation, % at 10 µM. 360,000 compounds, 0.036% hits; in the data active = potentiation above about 30%
D1 antagonist = human D1 dopamine receptor antagonism | P21728 | 360,000 compounds, 3.2% hits | activity change, negative = inhibition, % at 10 µM | HEK293 TREx D1 cells, calcium flux, dopamine EC80; active compounds read low | AID 504652; in the data active = activity change below about -30%
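Compound effects on dopamine-evoked calcium signalling were measured in tetracycline-induced HEK293 Trex D1 cells. Dopamine at EC80 followed a 180 s compound pre-read, and fluorescence was tracked kinetically for 180 s more.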
ERG Ets-DNA blk = inhibitors of human ERG Ets domain-DNA interaction. P11308. fluorescence polarization, His-ERG Ets domain / labelled DNA. Potency, µM (top dose mostly 76.9 µM), usual class: inhibitors. 370,000 compounds, 0.028% hits; active = well fitted inhibition curve with a large enough effect in the polarisation, with a control signal flat; inconclusive = small, poorly fitted or top-dose-only effect, or effect the other way, or a change in a side signal; inactive = no such curve, though single readings can be large or run the other way; the % refers to the polarisation;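 note: polarization taken with two DNA probes labelled with fluorescein and Texas red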
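His-tagged ERG Ets domain (1 uM in the protein solution; 300mM KCl, 50mM Tris-HCl, 1mM EDTA, 1mM DTT, pH 7.5) received compound, then a probe mix of 5 nM fluorescein-DNA and 100nM Texas-615-DNA. Fluorescence polarization was read for both dyes.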
D3 ag = agonists of human D3 dopamine receptor; P35462; D3R DiscoveRx beta-arrestin cells, luminescence, 90 min; max activation, %; 410,000 compounds, 0.58% hits; AID 652048; in the data active = max activation above about 30%
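Agonist mode: compounds and dopamine controls were applied to plated cells for 90 min at 37 degrees C after an overnight attachment at 1500 cells/well. Luminescent read-out followed 30 - 60 minutes at room temperature with DiscoveRx detection reagent.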
Of the large screens only hits and unclear results are named; the others gave an inactive call; ! = not confirmed by another sample.

OCC[C@@H]1C[C@H](O)[C@@H](O)[C@@]2(Cc3ccccc3CO2)O1	D1 antagonist -69
O=C1C=C(c2c(O)ccc3ccccc23)c2ccccc2C1=O	D3 antag -62 (no result: D1 ag, D1 potentiator, D1 antagonist, ERG Ets-DNA blk)
CCN(Cc1nc(-c2cccc(C)c2)no1)C(=O)c1ccco1	none
CCCCOc1ccc(C(=O)NCCS(=O)(=O)N2CCN(c3ccccc3OC)CC2)cc1	D1 antagonist -65 (no result: D3 antag)
Cc1cccc(N2CCCn3c2nc2c3c(=O)n(CC(=O)OCc3ccccc3)c(=O)n2C)c1	D1 antagonist -55 (no result: D3 antag, ERG Ets-DNA blk, D3 ag)
Cc1cc(C)n(CCN(C)C(=O)c2cc(COc3c(F)cccc3F)on2)n1	D1 antagonist -50
Cn1c(C(=O)N2CCCc3ccccc32)cc2sccc21	D1 ag 44.5
COc1cc(NC(=O)CCN2CCN(Cc3ccccc3)CC2)cc(OC)c1	D3 antag -54
O=CN(Cc1ccccc1)c1cc([N+](=O)[O-])ccc1OCc1ccccc1	none (no result: D1 ag, D1 potentiator, D1 antagonist)
COC(=O)C(=C/C(C)=C/c1cccnc1)C(=O)OC	D3 antag -52
COc1ccc(C(=O)NNC(=S)NC(=O)c2ccco2)cc1	D3 antag -57.5
O=C(CCn1c(=O)c2cccn2c2ccccc21)Nc1ccc(F)cc1	D3 antag -65.0
O=S(=O)(c1ccc2ccccc2c1)N1CCC(c2nc(-c3ccncc3)no2)CC1	D1 antagonist -35
CCOc1ccc(-n2c(SCC(=O)Nc3ccccc3OC)nc3c(oc4ccccc43)c2=O)cc1	none (no result: D3 antag)
CCN(C(=O)CCS(=O)(=O)c1cccc2nsnc12)c1cccc(C)c1	D1 antagonist -56.6!
COc1cccc(CNC(=O)c2ccc(CSc3nc4ccncc4n3Cc3cccc(C)c3)cc2)c1	none (no result: D3 antag)
CCN(CC)CCC(c1ccc(OC)cc1)c1c(O)cc(OC)cc1OC (stereo not given)	D3 antag inconclusive, D1 antagonist -31.5
Cc1ccccc1-c1nc(CS(=O)(=O)CC(=O)N2CCCCC2)c(C)o1	none
COC(=O)C1=CN(C(C)C)C=C(C(=O)OC)C1c1cc2c(cc1Br)OCO2	D3 ag 33
CCCOC1CCCN(C(=O)c2cc(COc3c(F)cccc3F)on2)C1 (stereo not given)	none
O=C(NCc1ccc2c(c1)OCO2)Nc1cccc2ccccc12	none
CCC(=O)Nc1sc2c(c1C(N)=O)CCN(C(C)=O)C2	D3 antag inconclusive
Cc1nc(CC(=O)Nc2nc(-c3ccccc3)cs2)cs1	none
CC(C)c1nnc(NC(=O)c2nc(S(=O)(=O)Cc3ccccc3)ncc2Cl)s1	D3 antag -64
C=CCN(C(=O)CCS(=O)(=O)c1cccc2nsnc12)c1ccccc1	none
COCCCNC(=O)c1ccc2c(c1)nc1n2CCCCC1	none (no result: D3 antag)
CCN(C#N)c1nc(NC(C)C)nc(NC(C)(C)C)n1	D1 ag 51
CC(C)C(=O)c1cn(CC(=O)O)c2ccccc12	none
Cn1nnc2c[n+](CC(=O)c3ccc4ccccc4c3)cc(Br)c21	D3 antag -53
Cc1cc2ccccc2c(=O)n1CC(=O)NCC(=O)N1CCN(c2ccccc2)CC1	D3 antag -52
CCOC(=O)N/N=C/c1ccc(F)cc1F	none
CCN(C(=O)c1ccc(=O)n(C)n1)c1c(N)n(Cc2ccccc2)c(=O)[nH]c1=O	none (no result: D1 ag, D1 potentiator, D1 antagonist)
Cc1ccc(Cn2c(CN3CCN(C(=O)c4ccco4)CC3)nc3c2c(=O)n(C)c(=O)n3C)cc1	D3 ag 37.0
CC(C)(C)c1ccc(C(=O)CC(=O)c2cc(Cl)ccc2O)cc1	D3 antag -57.0
CCCOC(=O)c1c(-c2ccccc2)nc(CC)c(C(=O)SCC)c1CCC	D1 antagonist -48.0
CCCCOc1ccc(C(=O)NCCS(=O)(=O)N2CCN(c3ccc(F)cc3)CC2)cc1	none (no result: D3 antag)
COc1ccc(C(OC(=O)c2ccco2)C(=O)NC2CCCC2)cc1OC (stereo not given)	none
COc1ccc(NC(=O)Cn2c(C)c3cnn(-c4ccccc4)c(=O)c3c2C)c(OC)c1	none (no result: D3 antag)
COc1ccc(C(=O)Nc2nc3ccc(S(=O)(=O)N4CCCC4)cc3s2)cc1	D1 antagonist -32 (no result: D3 antag)
Clc1ccc(SCCOCCN2CCCCCC2)cc1	D3 antag -115
CCN1C(=NCCCOC(C)C)N[C@@H](CCc2ccccc2)[C@H](C(=O)NCCCOC(C)C)[C@H]1C	none
COc1cccc(NC(=O)c2ccc(CN3CCc4ccccc4C3)cc2)c1	D3 antag -101.7
Cc1cccc(-c2noc(CNC(=O)COc3ccccc3C)n2)c1	none
Cc1ccc(CNC(=O)Nc2nnc([C@@H]3C[C@H](O)[C@@H](CO)O3)s2)cc1	D3 antag -63 (no result: D1 ag, D1 potentiator, D1 antagonist, ERG Ets-DNA blk)
COc1cc(NC(=S)N2CCN(C(c3ccccc3)c3ccccc3)CC2)cc(OC)c1	D1 antagonist -32
Cc1ccc(C)c(Cn2cc(CCC(=O)NC3CCCCC3)c3ccccc32)c1	none (no result: D3 antag)
CCN(CC)CCOC(=O)CCc1cccc2ccccc12	D3 antag -66
Cc1ccc(-c2nnc(NC(=O)c3ccco3)s2)cc1	none
O=C(NN1C(=O)C2C3C=CC(C3)[C@H]2C1=O)c1cccnc1 (stereo not given in full)	none
CC(C)c1ccc(C2NC(=O)c3c(sc4c3CCN(C)C4)N2)cc1 (stereo not given)	none (no result: D3 antag)
COc1ccc(Cl)cc1-n1nnc(-c2nc(-c3ccccc3)no2)c1C	D1 antagonist -56.6 (no result: D3 antag)
COc1ccc(-n2c(C)cc(/C=C3\C(=O)NN(c4ccccc4)C3=O)c2C)cc1	D3 antag -59
NNc1nc2cc3c(cc2s1)OCCO3	none
CC(=O)NCc1nc2ccccc2n1Cc1ccccc1C	none
COC(=O)c1ccc(C(=O)OC)c(NC(=S)N2CCCCC2C)c1 (stereo not given)	none (no result: ERG Ets-DNA blk)
O=C(c1ccc(CNc2c(N3CCCC3)c(=O)c2=O)cc1)N1CCN(C2CCCCC2)CC1	none
OCCN(CCO)c1nc(N2CCCCC2)c2nc(N(CCO)CCO)nc(N3CCCCC3)c2n1	D1 ag 319, D1 antagonist -39
CCOc1cc2[nH]c(=S)n(CCCN3CCOCC3)c(=O)c2cc1OCC	D3 antag -71.4
O=C(CCN1C(=O)COc2ccccc21)NCCCN1CCc2ccccc2C1	D3 antag -92.8
COc1ccc(OC)c(NC(=O)CCc2c(C)nc3c(c(C)nn3C(C)(C)C)c2C)c1	D1 antagonist -42 (no result: D3 antag)
